Laboratory results reported in PubChem BioAssay AID1159580 (chemical genetic matrix, 2015).
Hit rate of the full screen: of about 5,500 compounds, about 2,000 (36%) were called active. About 18% were inconclusive and are not listed. Rule as the data show it: active = normalized growth mostly below about 0.91 (no sharp cut-off); inconclusive = no clear call, values can overlap the other calls; inactive = mostly above about 0.92. The list shows a part of the results.

Experiment: chemical genetic growth profiling, strain panel (AID 1159580);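 also: tested at 20 µM; growth read once vehicle control cultures reached saturation at 30 °C; 1 = growth at the plate median or of vehicle wells; lower values mean less growth of the strain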
Details: S. cerevisiae deletion strains, growth OD
[1] = locus YAL040C, strain CLN3, hits give low values
[2] = locus YCL061C, strain MRC1 (second series), hits give low values
[3] = locus YDR150W, strain NUM1, hits give low values
[4] = locus YDR363W, strain ESC2, hits give low values
[5] = locus YER002W, strain NOP16, hits give low values
[6] = locus YJR075W, strain HOC1, hits give low values
[7] = locus YMR263W, strain SAP30, hits give low values
[8] = locus YMR307W, strain GAS1, hits give low values
[9] = locus YNL153C, strain GIM3, hits give low values
[10] = locus YNL175C, strain NOP13, hits give low values
[11] = locus YNL197C, strain WHI3, hits give low values
[12] = locus YNL224C, strain SQS1, hits give low values
[13] = locus YOR083W, strain WHI5 (second series), hits give low values
[14] = locus YAL013W, strain DEP1, hits give low values
[15] = locus YNL322C, strain KRE1, hits give low values
[16] = locus YPL241C, strain CIN2, hits give low values
[17] = locus YBR229C, strain ROT2, hits give low values
[18] = locus YDL101C, strain DUN1, hits give low values
[19] = locus YDL134C, strain PPH21, hits give low values
[20] = locus YEL061C, strain CIN8, hits give low values
[21] = locus YGR078C, strain PAC10, hits give low values
[22] = locus YHR030C, strain SLT2, hits give low values
[23] = locus YHR087W, strain rtc3, hits give low values
[24] = locus YJL187C, strain SWE1, hits give low values
[25] = locus YJR043C, strain POL32, hits give low values
[26] = locus YLR039C, strain RIC1, hits give low values
[27] = locus YLR058C, strain SHM2 (second series), hits give low values
[28] = locus YLR085C, strain ARP6, hits give low values
[29] = locus YLR262C, strain YPT6, hits give low values
[30] = locus YML094W, strain GIM5, hits give low values
[31] = locus YMR219W, strain ESC1, hits give low values
[32] = locus YNL298W, strain CLA4 (second series), hits give low values
[33] = locus YNR030W, strain Alg12, hits give low values
[34] = locus YOL006C, strain TOP1, hits give low values
[35] = locus YPL055C, strain LGE1, hits give low values
[36] = locus YPR135W, strain CTF4, hits give low values

Measured: normalized growth

O=c1oc(Cl)c(Cl)c2ccccc12
active: [9] 0.798
inactive: [1] 1.03 | [2] 1 | [3] 0.991 | [4] 1 | [5] 1.02 | locus YGR229C, strain SMI1, hits give low values 0.968 | [6] 0.998 | [7] 1 | [8] 1 | [10] 1.01 | [11] 1.02 | [12] 0.923 | [13] 0.915

NC(=S)c1ccc[n+]([C@@H]2O[C@@H](COP(=O)([O-])OP(=O)(O)OC[C@H]3O[C@@H](n4cnc5c(N)ncnc54)C(OP(=O)(O)O)[C@H]3O)C(O)C2O)c1 (some centres not stated)
inactive: [14] 1.02 | [1] 1.03 | [2] 1.01 | [4] 1 | [5] 0.999 | [7] 0.995 | [8] 1 | [10] 1 | [11] 1.03 | [12] 1 | [15] 1.02 | [13] 0.998 | [16] 1.01

Cc1ccc(S(=O)(=O)Oc2cc(=O)n(C)c3ccccc23)cc1
inactive: [14] 0.95 | [17] 0.967 | [18] 0.967 | [19] 0.945 | [3] 0.918 | [20] 0.972 | [21] 0.955 | [22] 0.791 | [23] 0.961 | [25] 0.961 | [6] 0.96 | [26] 0.971 | [27] 0.952 | [28] 0.838 | [29] 0.918 | [30] 0.952 | [31] 0.963 | [7] 0.903 | [9] 0.954 | [32] 0.916 | [15] 0.977 | [33] 0.909 | [34] 0.808 | [35] 0.898 | [16] 0.873 | [36] 0.666
active: [24] 0.861 | [8] 0.622

Cc1ccc(S(=O)(=O)Oc2ccc(CC#N)cc2)cc1
inactive: [14] 0.998 | [17] 0.963 | [18] 1.02 | [19] 0.978 | [3] 0.995 | [20] 0.976 | [21] 1.01 | [22] 0.974 | [23] 0.953 | [25] 1.01 | [6] 0.993 | locus YKL190W, strain CNB1, hits give low values 0.945 | [26] 0.865 | [27] 0.977 | [28] 0.929 | [29] 0.845 | [30] 0.956 | [31] 0.989 | [7] 0.995 | locus YNL128W, strain TEP1, hits give low values 0.995 | [9] 1.01 | [32] 0.977 | [15] 0.978 | [33] 0.969 | [34] 0.971 | [35] 0.958 | [16] 0.979 | [36] 0.863

OC[C@@H](O)C(O[C@@H]1O[C@H](CO)[C@H](O)[C@H](O)[C@H]1O)[C@H](O)[C@@H](O)CO (some centres not stated)
inactive: locus YAL021C, strain ccr4, hits give low values 0.969 | locus YAL026C, strain drs2, hits give low values 0.99 | locus YAL030W, strain snc1, hits give low values 0.986 | locus YBL061C, strain skt5, hits give low values 0.993 | locus YBR009C, strain hhf1, hits give low values 0.991 | locus YBR023C, strain chs3, hits give low values 0.984 | locus YBR171W, strain sec66, hits give low values 0.98 | locus YBR279W, strain paf1, hits give low values 0.981 | locus YCL011C, strain gbp2, hits give low values 0.995 | locus YCL016C, strain dcc1, hits give low values 0.983 | locus YCL061C, strain MRC1, hits give low values 0.994 | locus YCL069W, strain vba3, hits give low values 0.99 | locus YCR088W, strain abp1, hits give low values 0.98 | locus YDL005C, strain med2, hits give low values 0.979 | locus YDL040C, strain nat1, hits give low values 0.988 | locus YDR001C, strain nth1, hits give low values 0.99 | locus YDR069C, strain doa4, hits give low values 0.981 | locus YDR137W, strain rgp1, hits give low values 1 | locus YDR159W, strain sac3, hits give low values 0.982 | locus YDR195W, strain ref2 0.963 | locus YDR297W, strain sur2, hits give low values 0.987 | locus YDR334W, strain swr1, hits give low values 0.98 | locus YDR335W, strain msn5, hits give low values 0.987 | locus YDR392W, strain spt3, hits give low values 0.992 | locus YEL003W, strain gim4, hits give low values 1.01 | locus YEL037C, strain rad23, hits give low values 0.991 | locus YEL061C, strain CIN8 (second series), hits give low values 0.995 | locus YER015W, strain faa2, hits give low values 0.991 | locus YER016W, strain bim1, hits give low values 0.988 | locus YER111C, strain swi4, hits give low values 0.996 | locus YER155C, strain BEM2 (second series), hits give low values 0.976 | locus YFR010W, strain ubp6, hits give low values 0.975 | locus YGL167C, strain pmr1, hits give low values 0.986 | locus YGL173C, strain kem1, hits give low values 0.981 | locus YGL227W, strain vid30, hits give low values 0.99 | locus YGL240W, strain doc1, hits give low values 0.999 | locus YGL253W, strain hxk2, hits give low values 0.989 | locus YHR013C, strain ard1, hits give low values 0.989 | locus YHR027C, strain rpn1, hits give low values 1 | [22] 0.976 | locus YHR079C, strain IRE1, hits give low values 0.974 | locus YHR142W, strain chs7, hits give low values 0.983 | locus YJL092W, strain hpr5, hits give low values 0.989 | locus YJL095W, strain BCK1 (second series), hits give low values 0.98 | locus YJL095W, strain BCK1, hits give low values 1.03 | locus YJL115W, strain asf1, hits give low values 0.978 | locus YJL129C, strain trk1, hits give low values 0.985 | locus YJL154C, strain vps35, hits give low values 0.991 | locus YJL164C, strain tpk1, hits give low values 0.996 | locus YJL166W, strain qcr8, hits give low values 0.987 | [24] 0.991 | locus YJR066W, strain TOR1, hits give low values 0.926 | locus YKL160W, strain elf1, hits give low values 0.991 | locus YKR026C, strain gcn3, hits give low values 0.985 | locus YKR091W, strain srl3, hits give low values 0.983 | locus YLL001W, strain dnm1, hits give low values 1 | locus YLL026W, hits give low values 0.989 | locus YLL041C, strain sdh2, hits give low values 0.992 | locus YLR027C, strain aat2, hits give low values 0.991 | locus YLR113W, strain HOG1, hits give low values 1.04 | locus YLR221C, strain rsa3, hits give low values 0.994 | locus YLR258W, strain gsy2, hits give low values 0.989 | locus YLR262C, strain YPT6 (second series), hits give low values 1 | locus YLR320W, strain mms22, hits give low values 0.98 | locus YLR342W, strain FKS1, hits give low values 0.987 | locus YLR357W, strain rsc2, hits give low values 0.959 | locus YLR370C, strain arc18, hits give low values 0.994 | locus YLR384C, strain iki3, hits give low values 0.983 | locus YML120C, strain ndi1, hits give low values 0.995 | locus YMR058W, strain fet3, hits give low values 0.99 | locus YMR125W, strain sto1, hits give low values 0.981 | locus YMR129W, hits give low values 0.995 | locus YMR205C, strain PFK2, hits give low values 0.994 | locus YMR231W, strain pep5, hits give low values 0.967 | locus YNL071W, strain lat1, hits give low values 0.985 | locus YNL183C, strain NPR1, hits give low values 0.934 | locus YNL209W, strain ssb2, hits give low values 1.01 | locus YNL248C, strain rpa49, hits give low values 0.991 | locus YNL322C, strain KRE1 (second series), hits give low values 0.986 | locus YNR049C, strain mso1, hits give low values 0.981 | locus YOR001W, strain rrp6, hits give low values 0.989 | locus YOR070C, strain gyp1, hits give low values 0.996 | locus YOR080W, strain dia2, hits give low values 0.981 | locus YOR083W, strain WHI5, hits give low values 0.986 | locus YOR106W, strain vam3, hits give low values 0.988 | locus YOR231W, strain MKK1, hits give low values 0.976 | locus YOR265W, strain rbl2, hits give low values 1 | locus YOR270C, strain vph1, hits give low values 1.01 | locus YOR290C, strain snf2, hits give low values 0.998 | locus YPL051W, strain arl3, hits give low values 1.01 | locus YPL078C, strain atp4, hits give low values 0.997 | locus YPL106C, strain sse1, hits give low values 0.969 | locus YPL240C, strain hsp82, hits give low values 0.988 | locus YPL256C, strain CLN2, hits give low values 0.986
